Pf growth 48h – P. falciparum growth inhibition at 48 hours (one generation). P. falciparum luciferase growth in erythrocytes, 48 h. Potency, µM (highest dose often 28.7 µM), for the others: at the highest dose activity change, negative = inhibition, usual class: inhibitors. 5.9% of 310,000 active. AID 504832; active means well fitted inhibition curve with a large enough effect; inconclusive means small, poorly fitted or top-dose-only effect, or another doubt; inactive means no such curve, though single readings can be large or run the other way; further: on the % scale 0 is the no-effect control and ±100 the full control effect
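Luciferase-expressing parasites in RBCs, 2% Hct / 0.1% parasitemia final; RPMI 1640 + 0.5% Albumax; 37 C, 5% CO2, one generation; luminescence read-out, lower signal = inhibition.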
SARS PLpro yeast – SARS-CoV PLP inhibition in yeast; Potency, µM (highest dose often 32.9 µM), for inactives: top-dose activity, positive = growth rescue, hits mostly activators; 0.19% of 330,000 active; S. cerevisiae expressing SARS-CoV PLpro, growth rescue; further: 0% is about no effect; nearly all actives have a fitted effect of over 55% in size
RE007 growth inh – less growth of the S. pombe RE007 Vpr strain; Potency, µM (series often up to 92.2 µM), for the others: top-dose activity change, negative = less growth, actives largely listed as inhibitors; 0.21% of 360,000 active; S. pombe RE007 Vpr strain, BacTiter-Glo ATP luminescence, 24 h; active means well fitted falling curve with a large enough effect; inconclusive means small, poorly fitted or top-dose-only effect; inactive means no such curve, though single readings can be large or run the other way; further: on the % scale 0 is the no-effect control and ±100 the full control effect; nearly all actives have a fitted effect of over 50% in size
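Fission yeast RE007 carrying one integrated HIV-1 vpr copy, seeded at OD 0.01 in PMG+AL medium with 23 nL pinned compound. Grown 24 h at 30 degrees; viability read by BacTiter-Glo luminescence after 5 min.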
Pf growth 96h – P. falciparum growth inhibition at 96 hours; P. falciparum luciferase reporter growth, 96 h; Potency, µM (top dose mostly 28.7 µM), for inactives: at the top dose activity change, negative = inhibition, hits mostly inhibitors; 6.9% of 320,000 active; active means well fitted inhibition curve with a large enough effect; inconclusive means small, poorly fitted or top-dose-only effect, or another doubt; inactive means no such curve, though single readings can be large or run the other way; further: on the % scale 0 is the no-effect control and ±100 the full control effect
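Cell-based qHTS: luciferase-tagged P. falciparum in erythrocytes (2% hematocrit, 0.05% parasitemia final) incubated with compounds for 96 hours, 37 C, 5% CO2; luciferase detection reagent then added and luminescence measured.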
NS1 function inh – blocks influenza NS1 protein function. Potency, µM (highest dose often 46.1 µM), for the others: at the top dose activity, positive = more growth. 0.4% of 270,000 active; further: actives are rising curves; nearly all actives have a fitted effect of over 50% in size
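Recovery from NS1-induced slow growth read by OD600 in budding yeast switched to galactose assay medium (pH 6.0, -URA) at 1:100 dilution. Compound 23 nl per well; the matching strain lacking NS1 serves as control.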
* = called active by the depositor; ? = inconclusive; . = no result given; ! = a repeat was not active; [ ] = dose if it differs, or a comment. A selection: hits, their analogues and other compounds. The true share with any hit is near 9.5%. Unless noted, the call rests on the fitted dose curve. Potency means the concentration at half of the fitted maximal effect.

SMILES	Pf growth 48h	SARS PLpro yeast	RE007 growth inh	Pf growth 96h	NS1 function inh
CS(=O)(=O)CCSc1ncccc1C(=O)NCc1cccs1	13%	1%	-4%	37%	2%
Cc1ccc2nc(NC(=O)C3CCN(S(=O)(=O)c4cccc5nsnc45)CC3)sc2c1	?	7%	-20%	-3%	-40%
COc1ccccc1CNC(=O)C1CCC(CNS(=O)(=O)c2ccc(C)cc2)CC1 (stereo unspecified)	?	3%	-2%	7.4µM*	-13%
O=C1C2C(c3cccc(/C=C/c4ccccc4)c3)CC=CC2C(c2ccc(C(F)(F)F)cc2)N1Cc1ccccc1 (stereo unspecified)	12µM*	1%	18%	9.3µM*	-1%
Cc1[nH]n2c(=O)cc(Cc3ccccc3)nc2c1C#N	-7%	1%	12%	10µM*	2%
CCn1c(-c2cc(-c3cc(OC)ccc3OC)nc3ccccc23)n[nH]c1=S	.	5%	11%	0.37µM*	15%
COc1cc(C(=O)N2CCN(S(=O)(=O)c3ccc(C)cc3)CC2)ccc1OCc1c(C)noc1C	4.1µM*	0%	0%	.	-1%
COc1ccc(C(=O)CN2C(=O)NC3(CCCc4ccccc43)C2=O)cc1 (stereo unspecified)	?	.	-10%	10µM*	.
COc1ccc(CCn2c(=N)c(C(=O)NCCN3CCOCC3)cc3c(=O)n4cccc(C)c4nc32)cc1OC	0.74µM*	4%	-6%	0.41µM*	5%
O=c1/c(=C/c2ccc(O)c([N+](=O)[O-])c2)sc2nc3ccccc3n12	11%	-1%	-18%	?	.
COc1ccc(/C=C/C(=O)Nc2ccc(NC(C)=O)cc2)cc1S(=O)(=O)N1CCOCC1	?	0%	5%	?	-34%
COc1cc(/C=C(\C#N)C(=O)NCc2ccccc2)ccc1OCc1ccc(C(=O)O)cc1	13µM*	1%	-2%	?	6%
Cc1ccc(S(=O)(=O)Cn2nnnc2CN(Cc2ccco2)CC2CCCO2)cc1 (stereo unspecified)	?	2%	27%	4.1µM*	-3%
COc1ccc2cc(C(=O)CS(=O)(=O)c3ccccc3)c(=O)oc2c1	-3%	4%	-1%	12µM*	-3%
CC1CCN(CCCCOc2ccccc2-c2ccccc2)CC1	10µM*	-21%	-9%	82%	-24%
COc1cc(/C=N\NC(=O)CN2CCOCC2)ccc1OCC(=O)Nc1ccc(C)c(C)c1	?	-2%	22%	9.3µM*	-11%
c1ccc(-c2csc(Nc3ccc4c(c3)OCO4)n2)cc1	.	.	-14%	.	.
Cc1c(Cc2ccccc2)c(=O)oc2c(C)c(OC(C)C(=O)NCC3CCC(C(=O)O)CC3)ccc12 (stereo unspecified)	?	-11%	9%	13µM*	5%
O=C(c1ccccc1)c1cccs1	52%	6%	3%	-16%	.
Cc1cccc(Oc2ccc(NC(=O)C3=CC=CN4CCS(=O)(=O)N=C34)cc2)c1	?	1%	?	12µM*	.
Clc1ccc2nc(-c3cccc(SC4CCCCC4)c3)c(NCc3ccccc3)n2c1	4.1µM*	2%	-18%	3.7µM*	.
Cc1ccc(CN2CC(C(=O)Nc3nnc(SCc4c(Cl)cccc4Cl)s3)CC2=O)cc1 (stereo unspecified)	5%	-7%	2%	?	?
CCOC(=O)Cc1csc(SCC(=O)N(CC(C)C)c2c(N)n(Cc3ccccc3)c(=O)[nH]c2=O)n1	-5%	-4%	12%	0%	.
CC(C)N1CCN(Cc2cnc(N3CCCC3)s2)CC1CCO (stereo unspecified)	8%	1%	19%	9.3µM*	4%
O=C(NCCc1ccccc1)C1CCCN(S(=O)(=O)c2cccc3nsnc23)C1 (stereo unspecified)	-17%	23%	2%	1.2µM*	-5%
SMILES	Pf growth 48h	SARS PLpro yeast	RE007 growth inh	Pf growth 96h	NS1 function inh
CCN(CC(=O)NCc1ccc(F)cc1)C(=O)CCNS(=O)(=O)c1cccc(C)c1	?	5%	18%	-19%	.
CCSc1nnc(NC(=O)c2ccccn2)s1	2.9µM*	-12%	11µM*	11%	-82%
COc1ccc(CCN=C(C)C2=C(O)C(c3ccccc3)OC2=O)cc1OC (stereo unspecified)	54%	-1%	1%	?	-3%
COc1ccccc1-c1nnc(-c2ccc(N3CCOCC3)cc2)o1	?	4%	-2%	1.7µM*	-9%
CCC(C(=O)O)n1nnc(-c2ccc(OCc3ccccc3)c(OC)c2)n1 (stereo unspecified)	1%	9%	.	4.7µM*	19%
c1ccc2c(c1)OCC(C1=NCCN1)O2 (stereo unspecified)	?	2%	-17%[18.4 µM]	4.8µM*!	12%
CC(=O)Cn1c(CN2CCCCC2)nc2ccccc2c1=O	10µM*	1%	-9%	12%	.
COC(=O)C(NC(=O)c1ccccc1)=C(C)C	8%	5%	-5%	4.1µM*	2%
CCOC(=O)c1ccc(NC(=O)CSc2nc3c(c(=O)n2CC)SC(C)C3)cc1 (stereo unspecified)	10µM*	-20%	17%	9.3µM*	-50%
COc1cc(/C=C/C=C2/CC/C(=C/C=C/c3ccc(O)c(OC)c3)C2=O)ccc1O	.	.	-9%	.	.
O=C(O)CC(=O)Nc1cc(Cl)ccc1O	.	5%	5%	6%	-2%
CC(=O)C1=CCC(c2ccccc2Cl)N(S(=O)(=O)c2ccc(C)cc2)C1 (stereo unspecified)	.	.	5%	.	.
CNC(=O)[C@H]1O[C@@H](n2cnc3c(NCc4ccc(N)cc4)ncnc32)[C@H](O)[C@H]1O	.	.	.	.	-3%
COc1ccc(S(=O)(=O)N2CCOC2CNC(=O)C(=O)NCCc2c[nH]c3ccccc23)cc1 (stereo unspecified)	-25%	11%	-6%	?	9%
CCCNC(=O)N1CCC(n2nccc2NC(=O)CCOc2ccccc2)CC1	6%	4%	33%	?	-4%
O=C1CC[C@@H](CN(Cc2ccccc2)Cc2cn[nH]c2-c2cc3ccccc3o2)N1	?	-1%	5%	15µM*	-30%
COc1ccccc1N1C(=NC(=O)COc2ccccc2)SC2CS(=O)(=O)CC21 (stereo unspecified)	-15%	-4%	6%	?	5%
Cc1cc(C(=S)N2CCOCC2)c(C)n1-c1ccc(Cl)cc1	?	27%	4%	8%	10%
CCn1c(CCNC(=O)c2cccs2)nnc1SCC(=O)Nc1cccc(Cl)c1	.	.	-10%	.	.
Cc1ccc(S(=O)(=O)n2nc(OC(=O)c3c(-c4ccccc4Cl)noc3C)cc2N)cc1	11%	5%	-17%	2.1µM*	18%
CSc1ccc(S(=O)(=O)N2CCC(C(=O)NC3CC3)CC2)cc1	4.1µM*	1%	2%	-9%	-2%
CCOC(=O)C1CCN(C(=O)COC(=O)/C=C/c2cccc(OC)c2OC)CC1	.	-2%	-15%	.	.
C=CCN(C(=O)c1cccc(C(F)(F)F)c1)C1(C(=O)Nc2ccccc2)CCN(C(C)C)CC1	?	-1%	-12%	7.4µM*	2%
Cc1ccc(-c2cc3nc(-c4ccccc4)cc(NCCCO)n3n2)cc1	.	.	0%	.	.
COc1ccc(CCn2c(=N)c(C(=O)NCc3ccco3)cc3c(=O)n4ccccc4nc32)cc1OC	.	.	3%	.	.

Source: PubChem BioAssay (National Center for Advancing Translational Sciences (NCATS))
